INS promoter inh: inhibitors of insulin promoter-driven GFP, primary screen, imaging, TRM-6 cells (human fetal islet line), eGFP reporter, cell count | reporter expression induced with tamoxifen | inhibition, % at 2 µM | 130,000 tested, 0.9% active | AID 1273, 2008;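 active = inhibition above the mean plus 3 SD, with well images judged a real hit on visual review, cut at about 60% in these data, passing the limit was not always enough; inconclusive = inhibition over the cutoff but images rejected on review; inactive = inhibition not above the cutoff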
Lmaj promast: Leishmania major promastigote growth inhibition, primary screen; Leishmania major promastigotes, resazurin fluorescence viability; AID 1063, 2008; inhibition, % at 10 µM; 200,000 tested, 9% active; in the data active = inhibition above about 50%;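 note: promastigotes grown with compound for 44 hours at 28 °C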
Autophagy HCS: autophagy modulators in MEF cells, primary screen, imaging, high-content, MEF GFP-LC3 | MEF GFP-LC3 puncta imaging; test concentration mostly 10 µM | calls only at 10 µM (by protocol) | 190,000 tested, 0.98% active | AID 463193, 2010;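 active = percentage of spot-positive cells more than 3 SD above its plate mean, without a fluorescence outlier flag or 80% toxicity; inconclusive = no clear call, values can overlap the other calls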;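 note: spot-positive cell cutoff set from DMSO-treated cells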
Insulin prom up: insulin promoter activators in MIN6 cells, imaging, high-content screening, mouse beta cells; MIN6 insulin promoter-GFP reporter; hits give high values; 190,000 tested, 0.3% active; z-score at 5 µM;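 active = z-score above 3 at 5 µM with at least 500 cells counted in the well; inconclusive = wells under 500 cells, flagged as cytotoxic or low count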
PTEN del growth: growth suppression of PTEN-null HCT116, primary screen, cell-based, CellTiter-Glo; HCT116 PTEN-null viability, 60 h; hits give low values; AID 827, 2007; 140,000 tested, 1.2% active; viability, % at 10 µM;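 active = viability at or below a set limit, 4 SD under the median of all tested compounds, cut at about 3.7% in these data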;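 note: PTEN knockout HCT116 line with beta catenin targeted HCT116 as companion control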
bCat KO growth: primary screen for growth suppressors in beta-catenin knockout HCT116 cells (colon tumor, human) | 140,000 tested, 1.5% active | HCT116 beta-catenin knockout viability, CellTiter-Glo, 60 h; hits give low values | viability, % at 10 µM;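 active = viability at or under a set limit, the compound median less 4 SD, cut at about 6% in these data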;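 note: 0% = Hyamine 1622 control at 20 µM and 100% = untreated cell control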
The depositor's hits bear a star. This is a sample that favours compounds with a hit; in the whole collection about 9.6% have one here.

How did Cn1cnnc1SCC(=O)c1c[nH]c2ccccc12 do in these assays?
INS promoter inh: -26.9; Lmaj promast: -6.7; Autophagy HCS: inactive; Insulin prom up: 0.04; PTEN del growth: 85.4; bCat KO growth: 86.8

Results for COc1ccc(C(=O)NNC(=S)NC(=O)/C=C/c2cccs2)cc1 ?
INS promoter inh: 63.0; Lmaj promast: 14.9; Autophagy HCS: inactive; Insulin prom up: -0.07

How did COc1ccc(/C=N/NC(N)=S)cc1OC(=O)c1cccc2ccccc12 do in these assays?
INS promoter inh: -57.1; Lmaj promast: 98.9*; Autophagy HCS: inactive; PTEN del growth: 29.2; bCat KO growth: 46.0

What do the screens show for `CN(C)S(=O)(=O)N1CCN(CC(O)COc2ccc(C(=O)c3ccccc3)cc2)CC1` (stereo unspecified)?
INS promoter inh: -27.0; Lmaj promast: 93.2*; Autophagy HCS: inactive; Insulin prom up: -0.87; PTEN del growth: 71.9; bCat KO growth: 75.2

Results for COc1cccc(/C=C/c2ccncc2)c1OC ?
Lmaj promast: 85.8*; Autophagy HCS: inactive; Insulin prom up: -0.73; PTEN del growth: 76.8; bCat KO growth: 92.8

What do the screens show for `CCC(Sc1nc2cc3c(cc2c(=O)n1Cc1ccco1)OCO3)C(=O)Nc1ccccc1OC` (stereo unspecified)?
INS promoter inh: 12.1; Lmaj promast: 3.6; Autophagy HCS: active; Insulin prom up: -0.17; PTEN del growth: 20.2; bCat KO growth: 6.1

How did Cc1ccc(/C=N/Nc2nc(N3CCCCC3)nc(N3CCCCC3)n2)o1 do in these assays?
INS promoter inh: -33.3; Lmaj promast: 41.8; Autophagy HCS: inactive; Insulin prom up: -0.05

What do the screens show for `CCOC(=O)C1=C(c2ccccc2)NC(SCC(=O)Nc2cccc(C)c2)=C(C#N)C1c1ccco1` (stereo unspecified)?
Lmaj promast: 21.6; Autophagy HCS: active; Insulin prom up: -0.26; PTEN del growth: 40.4; bCat KO growth: 60.7

What do the screens show for `O=C(NCc1ccc(F)cc1)C(Cc1ccccc1)NS(=O)(=O)c1cccs1` (stereo unspecified)?
INS promoter inh: 0.0; Lmaj promast: 99.8*; Autophagy HCS: inactive; Insulin prom up: 0.2; PTEN del growth: 96.9; bCat KO growth: 85.4

Results for CC1(C)C(C=C(Cl)Cl)C1C(=O)N(Cc1cccc(Cl)c1)C1CCS(=O)(=O)C1 (stereo unspecified) ?
INS promoter inh: -37.9; Lmaj promast: 90.6*; Autophagy HCS: inactive; Insulin prom up: -1.57; PTEN del growth: 71.2; bCat KO growth: 78.0

What do the screens show for `O=C1C(Nc2cccc(O)c2)=C(N2CCCCC2)C(=O)c2ccccc21`?
Lmaj promast: 97.7*; Autophagy HCS: inactive; Insulin prom up: -0.92; PTEN del growth: 41.6; bCat KO growth: 35.2

Results for O=C(NCc1ccco1)c1cccn2c(=O)c3cc4ccccc4cc3nc12 ?
INS promoter inh: -25.0; Lmaj promast: 14.0; Autophagy HCS: inactive; PTEN del growth: 1.7*; bCat KO growth: 2.6*

Results for COc1cccc(/C=N/NC(=O)c2c(-c3ccccc3)noc2C)c1O ?
INS promoter inh: 25.0; Lmaj promast: 95.4*; Autophagy HCS: inactive; PTEN del growth: 6.8; bCat KO growth: 5.8*

What do the screens show for `CCn1c(NC(=O)c2ccc(C)cc2)c2ccccc2nc1=O`?
INS promoter inh: 9.1; Lmaj promast: 76.9*; Autophagy HCS: inactive; Insulin prom up: -0.2; PTEN del growth: 106.4; bCat KO growth: 98.0

What do the screens show for `CCN(CC)CCCC(C)Nc1c2ccc(Cl)cc2nc2ccc(OC)cc12` (stereo unspecified)?
Insulin prom up: 12.4*

What do the screens show for `COCCn1nnnc1C(C(C)C)N1CCOCC1` (stereo unspecified)?
INS promoter inh: 44.8; Lmaj promast: -5.1; Autophagy HCS: inactive; Insulin prom up: 0.8; PTEN del growth: 98.7; bCat KO growth: 85.5

How did CCOc1cc(/C=N/NC(=O)COc2ccc(Cl)cc2)ccc1OS(=O)(=O)c1ccccc1 do in these assays?
INS promoter inh: 52.2; Lmaj promast: 95.6*; Autophagy HCS: inactive; PTEN del growth: 55.8; bCat KO growth: 57.0

How did Cc1ccc(C)c(N2CCN(C(=O)c3cc4ccccc4oc3=O)CC2)c1 do in these assays?
Lmaj promast: -2.0; Autophagy HCS: inactive; Insulin prom up: -1.32; PTEN del growth: 110.0; bCat KO growth: 96.2

How did Cc1ccccc1OCC(O)Cn1c(NCc2ccco2)nc2c1c(=O)[nH]c(=O)n2C (stereo unspecified) do in these assays?
INS promoter inh: -7.1; Lmaj promast: 1.2; Autophagy HCS: inactive; Insulin prom up: -0.23; PTEN del growth: 102.6; bCat KO growth: 98.9

Results for CC(C)(CO)NCc1cccc(OCc2ccc(Cl)cc2)c1 ?
INS promoter inh: -30.8; Lmaj promast: 31.1; Autophagy HCS: inactive; Insulin prom up: -0.55; PTEN del growth: 76.0; bCat KO growth: 74.7

What do the screens show for `NNC(=O)c1cccc(S(=O)(=O)Nc2cccc(C(F)(F)F)c2)c1`?
Insulin prom up: -0.09

How did C/C(=N\NC(=O)c1cc(-c2ccncc2)nc2ccccc12)c1ccc(N2CCOCC2)cc1 do in these assays?
Lmaj promast: 96.9*; Autophagy HCS: inactive; Insulin prom up: -0.09

Results for CCCCN1C(=O)/C(=C/C=C2/CC(C)(C)CN2C)SC1=S ?
INS promoter inh: -270.4; Lmaj promast: 58.5*; Autophagy HCS: active; PTEN del growth: 88.3; bCat KO growth: 93.0

Results for COc1ccccc1NC(=S)N(Cc1cccnc1)Cc1ccco1 ?
INS promoter inh: -44.4; Lmaj promast: 17.5; Autophagy HCS: inactive; Insulin prom up: -0.85

Results for CCOC(=O)c1cnc2c(-c3ccc(F)cc3)cnn2c1C(F)(F)F ?
INS promoter inh: -5.0; Lmaj promast: 97.2*; Autophagy HCS: inactive

Results for COc1ccc(-c2n[nH]c(=S)n2C2CCCCC2)cc1 ?
Lmaj promast: -3.0; Autophagy HCS: inactive; Insulin prom up: 0.24; PTEN del growth: 95.0; bCat KO growth: 104.7

What do the screens show for `FC(F)(F)c1ccc(-c2nnc(-c3ccccn3)c(-c3ccccn3)n2)nc1`?
Insulin prom up: 0.73

Results for O=C(CCC1CCCC1)N1CCC(N2CCN(c3ccccc3)CC2)CC1 ?
Lmaj promast: 93.3*; Autophagy HCS: inactive; bCat KO growth: 77.3

How did CCC(C(=O)Nc1cc(C(=O)Nc2cc(C)ccn2)ccc1Cl)c1ccccc1 (stereo unspecified) do in these assays?
INS promoter inh: 0.0; Lmaj promast: 81.0*; Autophagy HCS: inactive; Insulin prom up: -0.54; PTEN del growth: 65.2; bCat KO growth: 74.2

Screens deposited in PubChem BioAssay by several laboratories.
